This is one part of a sample in which hits are shown more often than they occur.
VACV E9 pol inh = vaccinia E9 polymerase processive synthesis inhibitors, primary screen, biochemical, absorbance; normalized absorbance, % (concentration not given with the values); 46,000 compounds, 0.94% hits; Vaccinia virus DNA polymerase (E9) processive complex; in vitro processive DNA synthesis, absorbance read-out; hits give low values; in the data active = normalized absorbance mostly below about 85%, no sharp cut-off; inactive = mostly above about 86%
Numbers stand for hits; . = inactive; ! = not confirmed by another sample.

SMILES	VACV E9 pol inh
NNc1nc2cc3c(cc2s1)OCCO3	52
Cc1ccc2onc(OC(=O)NC(C)(C)C)c2c1	.
CCCCN(C)C(=O)c1cc2c(Cl)nc3ccccc3c2s1	.
NC1(C(F)(F)F)Oc2cc(Cl)c(Cl)cc2O1	.
COc1ccc2c(c1)c(-c1csc(N)n1)c(C)n2C	.
CCc1cccc(NC(=S)N(C)Cc2cn(C)c3ccccc23)c1	.
O=c1cc(C(F)(F)F)nc(N2CCSCC2)[nH]1	.
Cc1ccc2oc(-c3ccccc3)cc(=NCCN(C)C)c2c1	30.3
O=C(O)c1ccc(N2N=C(C(F)(F)F)/C(=C/c3ccc(OC(=O)c4cccs4)cc3)C2=O)cc1	23.3
COc1ccc(OC)c(S(=O)(=O)NC(C)c2ccccc2)c1 (stereo unspecified)	.
Cc1nnc(C)n1/N=C/C(Cl)=C/c1ccccc1	.
Cc1ccc(/C=C2/C=CC(=O)O2)o1	82.4
Cc1ccc2oc(-c3ccccc3)c(C(=O)O)c(=O)c2c1	.
COC(=O)C(NC(=O)Nc1ccccc1)C(C)C (stereo unspecified)	.
NNC(=O)c1cc(-c2ccccc2)nn1-c1ccccc1	.
CC(C)COc1ccc(/C=C2/SC(=Nc3ccccc3)N(N(C)C)C2=O)cc1	.
O=C(O)c1ccccc1-c1nc2ccccc2s1	.
O=C(CNC(=O)c1ccc(Cl)cc1)c1ccc(Cl)cc1	.
CN1/C(=C/C(=O)C(C#N)C2=NCCC2)C(C)(C)c2ccccc21 (stereo unspecified)	.
Cc1ccc(C(C)n2cc(C(=O)NCC3CCCO3)nn2)cc1 (stereo unspecified)	.
Clc1ccc2oc(-c3ccccc3)cc(=NCCN3CCOCC3)c2c1	.
Cc1cc(C)n2nc(SC(C)C(=O)NC3CCCCCCC3)nc2n1 (stereo unspecified)	.
O=Nc1c(-c2c(O)[nH]c3ccccc23)[nH]c2ccccc12	82.9
COC(=O)c1ccccc1NC(=S)N1CCCCC1	.
CCS(=O)(=O)N1CCN=C1SCc1ccccc1C	78.5
SMILES	VACV E9 pol inh
O=C(O)c1ccccc1-c1c2cc(Br)c(=O)cc-2oc2[c]([Hg])c(O)c(Br)cc12	18
COc1cccc(C=Nc2ccc(-c3nc4ccc(C)cc4o3)cc2)c1O	.
CCOC(=O)c1ccc(N=Cc2ccccc2O)cc1	.
OCCN=c1cc(-c2ccccc2)oc2ccc(Cl)cc12	41.3
CCOC(=O)c1c(C)n(CC)c2ccc(O)cc12	.
CCOC(=O)c1c(C)n(Cc2ccccc2)c2ccc(O)cc12	.
O=C(NC1CCCCC1)c1cc2c(=O)[nH]c3ccccc3c2s1	.
CCn1c(SCC(=O)c2ccccc2)nnc1-c1ccncc1	.
COc1ccc2nc(-c3ccccc3)cc(C(=O)O)c2c1	.
COc1ccc2c(c1)c1c3n2CCN=C3N(C)CC1	58
CC(=O)Nc1ccc(C(=O)OCC(=O)Nc2ccc3ccccc3c2)cc1	.
CC(NC(=O)/C=C/c1cccs1)C1CC2CCC1C2 (stereo unspecified)	.
Cc1c(N=Cc2cc(Br)cc(Br)c2O)cccc1C(=O)O	44.9
O=C(CNc1cc(Cl)ccc1Cl)N1CCCC1	.
Cc1cc(C)cc(N2C(=O)/C(=C\c3ccc(N4CCCCC4)cc3)C(=O)NC2=S)c1	.
N#Cc1nc2c(C#N)c(N)n(CCc3ccccc3)c2nc1C#N	.
Cc1ccc2oc(=O)c3cc(C(=O)NCCCN4CCCCCC4)sc3c2c1	68.2
CCc1cc2cc(C(=O)O)sc2s1	.
O=C1CCCC1c1cc(NS(=O)(=O)c2ccc(Cl)cc2)ccc1O (stereo unspecified)	.
Cc1ccc2oc(=O)c3cc(C(=O)N4CCN(c5ccc(F)cc5)CC4)sc3c2c1	.
Cc1cccc(CCNC(=O)c2nn(C)c3c2COc2ccccc2-3)c1	.
Cc1ccc2oc(=O)c3cc(C(=O)Nc4ccc5c(C)cc(=O)oc5c4)sc3c2c1	.
Cc1c(O)ccc(-c2n[nH]c(C(F)(F)F)c2Oc2ccccc2)c1O	.
OC(COCc1ccco1)CN1CCc2ccccc2C1 (stereo unspecified)	.
Cc1nnc(N2C(=N)S/C(=C\c3ccccc3Cl)C2=O)s1	.
SMILES	VACV E9 pol inh
COc1ccccc1C1c2cc3c(cc2OC(C)(O)C1C)OCO3 (stereo unspecified)	.
Cc1nc(/C=C(/N)C#N)cn1-c1ccccc1	.
CC(C)N=Cc1c(O)[nH]c2ccccc12	.
Oc1ccc(Cl)cc1Sc1cc(Cl)ccc1O	77.2
Nc1cccc(NC(=O)CCC(=O)O)c1	72.1
COc1ccc(NC(=O)c2cc(-c3cccs3)nc3ccccc23)cc1	.
COc1ccccc1C(=O)NCc1ccc2[nH]c3c(c2c1)CCCC3	.
O=S(=O)(c1cccc2cnccc12)N1CCCNCC1	.
NC(=O)NC(=O)Cc1ccccc1	.
N#CC1=C(SCc2ccccc2)SC(c2ccccc2O)NC1=O (stereo unspecified)	49.9
N#CC1=C(N=Cc2cc(Cl)cc(Cl)c2O)CCC1	83
O=C(CN1C(=O)/C(=C\C=C\c2ccccc2)SC1=S)Nc1ccc(F)cc1	.
C=CCOc1cccc(C2C(C(=O)c3cccs3)=C(O)C(=O)N2CCN(C)C)c1 (stereo unspecified)	.
CN(C)c1ccc(NC(=O)c2cc(C(F)(F)F)cc(C(F)(F)F)c2)cc1	.
CC1=C(/C=C/C(C)=C/C=C/C(C)=C/C(=O)Nc2ccc(O)cc2)C(C)(C)CCC1	.
CCc1ccc2oc(-c3ccccc3)cc(=NCc3cccnc3)c2c1	79.8
COC(=O)CC1=C(C(=O)OC)C2(C(=O)Nc3ccccc32)C(C#N)=C(N)O1 (stereo unspecified)	.
CCn1c(=O)c2cc(C(=O)NCCCN3CCCCCC3)sc2c2ccccc21	.
Cc1ccc(-n2c(=O)c3ccc(C(=O)NCc4ccco4)cc3n(Cc3cccc(C)c3)c2=O)cc1	.
COc1cc2cc(C)nc(Cc3cccc4ccccc34)c2cc1OC	.
CC(C)C[N+]1(C)Cc2ccccc2C1	.
Cc1cccc(-c2nc(CS(=O)CC(=O)NC3CCCCCC3)c(C)o2)c1 (stereo unspecified)	.
COc1ccc2c(Sc3ccccc3)c(C(=O)N3CCc4ccccc43)[nH]c2c1	.
CCn1c(=N)n(CC(=O)c2ccc(Br)cc2)c2ccccc21	.
O=C(CSc1ccccc1)Nc1ccc(F)cc1	.
SMILES	VACV E9 pol inh
OC(OCC1Cc2ccccc2O1)C1Cc2ccccc2O1 (stereo unspecified)	.
O=c1[nH]c2ccc(Cl)cc2c(-c2ccccc2)c1CN1CCCCC1	.
COc1ccc2c(c1)c1ccccc1n2C	67.3
CS(=O)(=O)N1CCN=C1SCc1ccc(Cl)c(Cl)c1	56.1
O=C1CC(n2nc(Nc3ccccc3)n(-c3ccccc3)c2=S)C2COC1O2 (stereo unspecified)	.
COC(=O)c1cc2c(Cl)nc3ccc(C)cc3c2s1	.
Cc1ccccc1-c1nc2cc(NC(=O)c3cccc(F)c3)ccc2o1	.
CC1(C)N=C(c2ccccc2)C(=S)N1C(=O)c1ccccc1	.
COc1ccccc1CC(=O)Nc1nncs1	.
